The list is not random: actives were taken first. Their share in the collection is about 19%.
HT1080 IDH1KD tx: kills HT-1080 cells with IDH1 knockdown; Potency, µM (titrated, usually from 46.1 µM), for the others: at the top dose activity, negative = toxicity, usual class: cytotoxic; 360,000 compounds, 2% hits; HT-1080 IDH1 knockdown viability, ATP luminescence, 48 h;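 further: potency means the concentration at half of the fitted maximal effect; 0% = DMSO wells and -100% = cell-free medium wells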
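Assay cells: HT-1080 with IDH1 knockdown, 750 per well, RPMI/5% FBS. Exposure: 48 h at 37 °C following 2 h pre-incubation. Read: CellTiter-Glo luminescence; fitted concentration-response, curve class assigned.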
TDP1 cell noCPT: qHTS for Inhibitors of human tyrosyl-DNA phosphodiesterase 1 (TDP1): qHTS in cells in absence of CPT. Potency, µM (series often up to 46.2 µM), without a hit: at the highest dose activity change, negative = growth inhibition, actives largely listed as inhibitors. AID 686978, 2013. 420,000 compounds, 15% hits. DT40 Tdp1-/- hTDP1 cells, no CPT, ATP luminescence, 48 h; further: potency means the concentration at half of the fitted maximal effect; nearly all actives have a fitted effect of over 55% in size
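Cells were dispensed at 400 per well, compounds added by pin tool, plates incubated ≥48 hr at 37 °C, then CellTiter-Glo added for 30 min at room temperature before luminescence reading. Line: DT40 Tdp1-/- complemented with hTDP1; camptothecin omitted.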
HT1080-NT tox: kills 2HG-producing HT-1080-NT fibrosarcoma cells. 360,000 compounds, 1.6% hits. AID 686970. Potency, µM (doses to about 46.1 µM), inactives show at the highest dose activity, negative = less viability, most hits filed as cytotoxic. HT-1080-NT fibrosarcoma viability, CellTiter-Glo ATP luminescence, 48 h;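 further: NT is the 2HG producing partner of a matched IDH1 knockdown line; potency means the concentration at half of the fitted maximal effect; 0% = DMSO-treated cells and -100% = media-only wells without cells; nearly all actives have a fitted effect of over 55% in size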
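Toxicity toward the 2HG-producing NT line was scored as %Activity, normalised to DMSO and no-cell wells, from CellTiter-Glo luminescence after 48 hours' treatment.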
ELG1 repair inh: ELG1-dependent DNA repair inhibition; AID 504467; HEK293T ELG1-luciferase reporter, luminescence, 16 h; DNA damage induced by 5-fluorouridine; Potency, µM (titrated, usually from 46.1 µM), without a hit: at the top dose activity change, negative = inhibition, usual class: inhibitors; 330,000 compounds, 2.3% hits; further: potency means the concentration at half of the fitted maximal effect; nearly all actives have a fitted effect of over 55% in size
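5-Fluorouridine DNA damage + compound/DMSO, 2,000 cells/well, 16 h, 37 °C/5% CO2. ONE-Glo, 30 min RT, luminescence. Readout = decrease in reporter signal.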
IL1B secr inh: inhibitors of inflammasome signaling (IL-1 beta secretion); THP-1 LPS/ATP IL-1B secretion, AlphaLISA, 16 h; active compounds read low; activity change, % at 57.5 µM; 360,000 compounds, 4.7% hits; AID 743279; in the data active means activity change below about -50%; inconclusive means mostly about -30% to -49%
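THP-1 cells pretreated 1 hr with compounds (up to 57.5 uM final), then stimulated with LPS (250 ng/mL final) plus ATP (1.25 mM final); secreted IL-1B measured by AlphaLISA after 16 hr, decreased signal indicating inhibition.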
DT40 TDP1 CPT: DT40-hTDP1 cell growth loss with CPT; chicken DT40 Tdp1-/-;hTDP1 cells + 20 nM CPT, ATP luminescence, 48 h; Potency, µM (series often up to 46.2 µM), for inactives: at the top dose activity change, negative = growth inhibition, usual class: inhibitors; 420,000 compounds, 12% hits; AID 686979; further: potency means the concentration at half of the fitted maximal effect; nearly all actives have a fitted effect of over 55% in size
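Chicken DT40 Tdp1-/- cells complemented with human TDP1, 400 cells/well, exposed to compounds plus 20 nM camptothecin for at least 48 h at 37 C; viability read as ATP content by CellTiter-Glo luminescence.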
* marks the source's active call; other numbers are inactive results; ? = inconclusive; nt = not tested or not shown; ! = not active in a repeat. Unless noted, the call rests on the fitted dose curve; in most records, active means well fitted curve in the direction sought with a large enough effect; inconclusive means small, poorly fitted or top-dose-only effect, or another doubt; inactive means no such curve, though single readings can be large; an effect the other way counts as inactive or inconclusive. Unless noted, on the % scale 0 is the no-effect control and ±100 the full control effect.

SMILES	HT1080 IDH1KD tx	TDP1 cell noCPT	HT1080-NT tox	ELG1 repair inh	IL1B secr inh	DT40 TDP1 CPT
CC(C)Nc1nc(NCCO)nc2ccccc12	1%	?	7%	nt	88	0%
COc1ccccc1NC(=O)COc1ccc(Br)cc1CNC1CCCC1	?	?	-21%	-16%	-86*	?
CC(Sc1nc2ccccc2c(=O)n1C)C(=O)N(C)C1CCCCC1 (configuration not stated)	?	7.3µM*	-20%	-8%	3	10µM*
Cc1ccc(-c2nn(CC(=O)NC3CCCC3)c3c2cnc2ccccc23)cc1	nt	-10%	nt	nt	nt	-29%
COc1cc(-c2nnc(-c3cc(-c4ccccc4)nc4ccccc34)o2)cc(OC)c1OC	-8%	?	9%	nt	-12	-16%
Cc1cccc(N2CCN(C(=O)C3CCCN(S(=O)(=O)c4c(C)noc4C)C3)CC2)c1C (configuration not stated)	-5%	23µM*	-6%	nt	-18	23µM*
Cc1ccc(O)c(C(=O)c2cnn(C(=O)Cc3csc(C)n3)c2)c1	-21%	?	-17%	16µM*	-11	?
CC(C)(CC(=O)OCC(=O)Nc1ccccc1F)CC1=NS(=O)(=O)c2ccccc2N1	-4%	13µM*	1%	9.2µM*	0	23µM*
CN(C1=NC(=O)C(CC(=O)Nc2ccc(Br)cc2)S1)c1ccc(O)cc1 (configuration not stated)	7.9µM*	?	?	?	0	?
CCOC(=O)CCc1c(C)n[nH]c1C	4%	-20%	6%	-7%	13	-1%
Cc1cccc2cc(C(c3nnnn3C3CCCC3)N3CCOCC3)c(=O)[nH]c12 (configuration not stated)	4%	-12%	6%	-7%	-9	-3%
Cc1ccccc1Nc1c(-c2ccco2)nc2c(C)cccn12	nt	21µM*	nt	nt	nt	23µM*
CCCN1CCN(c2ncnc3sc(C(=O)Nc4cccc(Cl)c4C)c(C)c23)CC1	nt	21µM*	nt	nt	nt	?
Cc1cc(C)c(C(=O)NC2CCCc3c2cnn3-c2cccc(C)c2C)o1 (configuration not stated)	?	?	-18%	12%	0	21µM*
Cc1ccc(-c2nnc(Nc3ccccc3)c3ccccc23)cc1S(=O)(=O)N1CCOCC1	nt	?	nt	nt	nt	-27%
COc1ccc(S(=O)(=O)N2CCOCC2)cc1NC(=O)CSc1nnnn1C1CC1	8%	-9%	8%	20%	-2	-10%
COc1ccc(C(=O)CC(=O)C(=O)Nc2ccccc2)cc1	-1%	-27%	0%	?	-10	?
CCN1CCN(c2cc(N3CCc4ccccc4C3)c(F)cc2[N+](=O)[O-])CC1	-11%	10µM*	-9%	-11%	-104*	16µM*
CC(C)OCCCn1c(SCC(=O)Nc2ccccc2C(F)(F)F)nc2nccnc2c1=O	8%	8%	20%	8%	5	1%
O=C(COC(=O)c1ccccc1SCC(=O)NC1CCS(=O)(=O)C1)NC1CCS(=O)(=O)C1 (configuration not stated)	4%	28%	3%	-17%	0	6%
Cc1ccc(OCCCCN2CCCCC2)c(C)c1	0%	2%	-2%	-3%	-11	7%
COC(=O)c1ccc(NC(=O)N2CCC(CN3CCc4ccccc4C3)CC2)cc1	nt	-27%	nt	nt	nt	?
CCC(=O)N1CCc2cc(S(=O)(=O)CCC(=O)Nc3ccc(OC(F)(F)F)cc3)ccc21	nt	23µM*	nt	nt	nt	23µM*
Cc1ccc(/C=N/NC(=O)c2cccc([N+](=O)[O-])c2)o1	20%	7%	0%	2%	-5	14%
CCOCCCN1C(=O)CN(C2CCCCCC2)C(=O)C1c1ccc(OC(C)C)c(OC)c1 (configuration not stated)	nt	-22%	nt	nt	nt	-28%
SMILES	HT1080 IDH1KD tx	TDP1 cell noCPT	HT1080-NT tox	ELG1 repair inh	IL1B secr inh	DT40 TDP1 CPT
CCN1C(=O)[C@H]2[C@@H](c3ccc(-c4ccccc4)c(OC)c3)N[C@@](Cc3ccccc3)(C(=O)OC)[C@H]2C1=O	-8%	-12%	-4%	19%	16	9%
CN(C(=O)COC(=O)CNC(=O)CNC(=O)c1ccc(Cl)cc1Cl)c1ccccc1	0%	?	-1%	-13%	-143*	-20%
CSc1cccc(NC(=O)CN2C(=O)COc3ccc(Cl)cc32)c1	nt	21µM*	nt	nt	nt	?
CCOC(=O)C1Nc2ccccc2C2C(O)C(O)CC12 (configuration not stated)	?	?	?	nt	27	29µM*
CCCCc1nn2c(=O)cc(COC(=O)C(C)Oc3ccccc3)nc2s1 (configuration not stated)	nt	-4%	nt	nt	nt	-4%
O=C(Nc1ccccc1C(=O)Nc1nncs1)c1ccccc1	-26%	?	-18%	21µM*	7	?
O=C(CSc1nccn1Cc1ccc(F)cc1)Nc1nc2ccccc2s1	nt	23µM*	nt	nt	nt	18µM*
CCN(CC)CCCNc1nc(-n2nc(C)cc2C)nc2sc3c(c12)CC(C)(C)OC3	?	?	?	?	-57*	?
COCCCN=C(c1ccco1)n1c(=S)nc(-c2ccco2)n(CCCOC)c1=S	7.9µM*	?	5.6µM*	?	7	26µM*
Cc1ccccc1CN1CCC(CNC(=O)C2CCCN(c3ncnc4c3nc3n4CCCCC3)C2)CC1 (configuration not stated)	?	?	?	-5%	-86*	?
CCOc1ccc(S(=O)(=O)N2CCOCC2)cc1NC(=O)CN1C(=O)NC(C)(c2ccccc2)C1=O (configuration not stated)	-1%	-9%	-3%	?	4	-4%
O=C(Nc1ccc(NC(=O)c2ccco2)cc1)c1ccco1	-6%	4%	-3%	0%	-13	-1%
CCc1ccc(-c2nc3c(c(SCc4ccc(F)cc4)n2)Cc2c(CO)cnc(C)c2O3)cc1	nt	-19%	nt	nt	nt	-4%
COc1cccc(Nc2ncc3nc(-c4cccs4)c(=O)n(C[C@H]4CCCO4)c3n2)c1	nt	-18%	nt	nt	nt	?
COc1ccccc1NC(=O)C1=C(C)Nc2nc(-c3ccco3)nn2C1c1ccccc1F (configuration not stated)	nt	?	nt	nt	nt	16µM*
CC(=O)c1cc(NC(=O)c2ccc([N+](=O)[O-])cc2)c(=O)oc1C	18%	23µM*	13%	-5%	-18	?
Cc1ccc(C(=O)Nc2ccc(C(=O)N3CCCCC3)cc2)cc1	7%	-24%	-1%	-16%	-5	-18%
Cc1ccc(C)c(Cn2nnc3c(=O)[nH]c(C4CCN(C(=O)c5ccco5)CC4)nc32)c1	-3%	?	-8%	13%	-6	21µM*

Assay outcomes as filed in PubChem BioAssay.
